# Bioassay records deposited in PubChem by National Center for Advancing Translational Sciences (NCATS).
# Most compounds without a hit are left out; they make up all but 21% or so of the library.
# Pf growth 48h: P. falciparum growth inhibition at 48 hours (one generation); Potency, µM (top dose mostly 28.7 µM), inactives show at the highest dose activity change, negative = inhibition, usual class: inhibitors; 310,000 tested, 5.9% active; AID 504832; P. falciparum luciferase growth in erythrocytes, 48 h; active means well fitted inhibition curve with a large enough effect; inconclusive means small, poorly fitted or top-dose-only effect, or another doubt; inactive means no such curve, though single readings can be large or run the other way; further: potency means the concentration at half of the fitted maximal effect; on the % scale 0 is the no-effect control and ±100 the full control effect
#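 Cell-based growth assay: transgenic P. falciparum expressing firefly luciferase, cultured in red cells within RPMI 1640 containing 0.5% w/v Albumax, 24 mM bicarbonate and gentamycin. A drop in luciferase activity indicates inhibition.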
# NS1 function inh: blocks influenza NS1 protein function; Potency, µM (titrated, usually from 46.1 µM), for inactives: at the top dose activity, positive = more growth; 270,000 tested, 0.4% active; AID 2326; further: potency means the concentration at half of the fitted maximal effect; actives are rising curves; nearly all actives have a fitted effect of over 50% in size
#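 S. cerevisiae expressing influenza A NS1, grown in glucose, washed, then diluted 1:100 into pH 6.0 -URA galactose medium with 23 nl compound. Growth recovery read as OD600; NS1-free strain serves as control.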
# Shiga inhibitor: blocks Shiga toxin action in Vero cells; Vero cells, Shiga toxin protein synthesis inhibition reporter; inhibition, % at 38.7 µM; 290,000 tested, 9.2% active; AID 2315; in the data active means inhibition mostly above about 28%, no sharp cut-off; inactive means mostly below about 43%; further: 0% is about no effect
# Pf growth 96h: inhibits malaria parasite growth, 96 h | Potency, µM (titrated, usually from 28.7 µM), for the others: at the top dose activity change, negative = inhibition, most hits filed as inhibitors | AID 504834 | P. falciparum luciferase reporter growth, 96 h | 320,000 tested, 6.9% active; active means well fitted inhibition curve with a large enough effect; inconclusive means small, poorly fitted or top-dose-only effect, or another doubt; inactive means no such curve, though single readings can be large or run the other way; further: potency means the concentration at half of the fitted maximal effect; on the % scale 0 is the no-effect control and ±100 the full control effect
#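 Readout is luminescence from an integrated firefly luciferase in P. falciparum. Red cells, 2% hematocrit and 0.05% parasitemia final, were cultured with compound through two parasite generations (96 hours) at 37 C, 5% CO2.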
# Cycloheximide cs: counter-screen hit for Shiga toxin inhibitors, cycloheximide | cell reporter, cycloheximide protein synthesis inhibition counterscreen | 300,000 tested, 12% active | AID 2314 | max response, %; in the data active means max response mostly above about 13%, no sharp cut-off; inactive means mostly below about 14%; further: read at 38.3 µM for the half of the compounds with a filed dose; 0% is about no effect
# SARS PLP yeast: blocks SARS-CoV papain-like protease in a yeast assay. Potency, µM (doses to about 32.9 µM), for inactives: at the highest dose activity, positive = growth rescue, usual class: activators. 330,000 tested, 0.19% active. S. cerevisiae expressing SARS-CoV PLpro, growth rescue; further: potency means the concentration at half of the fitted maximal effect; 0% is about no effect; nearly all actives have a fitted effect of over 55% in size
# Starred values were filed as active, the others as inactive; i = inactive; ? = inconclusive; . = not tested or not shown; [ ] = dose if it differs, or a comment. Unless noted, the call rests on the fitted dose curve.
SMILES,Pf growth 48h,NS1 function inh,Shiga inhibitor,Pf growth 96h,Cycloheximide cs,SARS PLP yeast
CCc1cc(C(=O)NNC(=S)NC2CCCCC2)cs1,153%,6%,54*,-100%,46*,4%
CCn1c(C)cc(C(=O)COC(=O)c2ccccc2[N+](=O)[O-])c1C,.,.,.,.,.,-19%
Cc1csc(=O)n1CC(=O)OCC(=O)Nc1ccc(F)c(F)c1,42%,.,.,40%,.,-1%
CC(=O)c1cccc(NC(=O)C(C)OC(=O)CCN=C2NS(=O)(=O)c3ccccc32)c1 (stereo not drawn),9%,.,.,?,.,4%
CC[C@@H](C)[C@@H](C(=O)N1CCN(C(=O)OC(C)(C)C)CC1)n1cc(CCCN=C(NC(=O)OC(C)(C)C)NC(=O)OC(C)(C)C)nn1,?,0%,-11,?,0,1%
Cc1ccc(NC(=O)Cn2sc3nc(C)cc(C)c3c2=O)c(Cl)c1,4%,0%,8,8%,-1,-5%
Nc1nnc(SCc2coc(-c3ccc(Cl)cc3)n2)s1,87%,-5%,64*,.,39*,-4%
COC(=O)c1c(Cl)c2n3ccccc3c(C)c(-c3ccccc3)c-2c1C(=O)OC,?,21%,-4,10µM*,-3,11%
CCNC(=S)/N=C(\N)Nc1nc(C)c2cc(C)ccc2n1,?,0%,88*,9%,43*,-2%
O=[N+]([O-])c1ccc(/C=N/n2c(CO)nc3ccccc32)s1,4.7µM*,-2%,-11,?,-6,-10%
CCCCOc1ccc(N(CC(=O)NC(C)(C)C)C(=O)CCC(=O)Nc2nccs2)cc1,?,?,-3,311%,1,-4%
O=C(Nc1ccc(N2CCOCC2)cc1)c1ccc(Br)o1,127%,0%,79*,9%,28*,-3%
CC(=O)N1CCN(c2ccc(NC(=O)c3ccc([N+](=O)[O-])cc3Cl)cc2)CC1,0%,9%,-15,-17%,-2,-3%
COc1ccc(CNC(=O)c2ccc(S(=O)(=O)NCc3ccco3)cc2)cc1,-4%,.,.,-6%,.,0%
O=C(NCCCN1CCOCC1)c1ccccc1N1C(=O)[C@@H]2Cc3c([nH]c4ccccc34)C(c3ccc(F)cc3)N2C1=O (stereo partly drawn),13µM*,-28%,-2,?,-2,2%
Cc1nnc(NC(=O)CCC(=O)NC2CCCCCCC2)s1,32%,12%,-3,18%,-1,0%
COc1ccc(C2(O)C(=O)Nc3ccc(C)cc32)cc1OC (stereo not drawn),-8%,-1%,-6,?,-6,1%
Cc1ccc2nc(NC(=O)C3CC3C)sc2c1 (stereo not drawn),135%,2%,94*,139%,37*,3%
CCCc1cc(C(=O)Nc2ccn(Cc3ccc(C)cc3)n2)no1,?,-40%,21,-14%,1,-4%
COC(=O)c1c(C)[nH]c(C(=O)/C=C/c2ccccc2)c1C,149%,3%,89*,i,43*,-8%
CC(C)(C)c1ccc(C(=O)NCCC(=O)Nc2ccc3c(c2)OCCO3)cc1,?,.,.,-6%,.,0%
COc1cccc(CNC(=O)c2ccc(NC(=O)C3=CSCCO3)cc2)c1,13%,-17%,116*,-28%,22*,-2%
CCN1C(=O)c2cccc3c(NC(=O)c4ccc(S(=O)(=O)N(C)C)cc4)ccc1c23,12µM*,-4%,8,10%,-1,-8%
C/C=C(/C)C(=O)O[C@@H]1[C@H](OC(=O)C=C(C)C)c2c(ccc3ccc(=O)oc23)OC1(C)C,?,-28%,-15,?,-3,10%
CC1CCCCC12NC(=O)N(Cc1cc(=O)n3ccsc3n1)C2=O (stereo not drawn),-2%,3%,2,-3%,30*,1%
SMILES,Pf growth 48h,NS1 function inh,Shiga inhibitor,Pf growth 96h,Cycloheximide cs,SARS PLP yeast
OC(CN1CCCCC1)Cn1c2ccccc2c2cc(Br)ccc21 (stereo not drawn),12µM*,3%,-4,9.3µM*,-3,3%
O=C(c1ccc2nc(Cc3cccc(Cl)c3)oc2c1)N1CCOCC1,13%,-12%,69*,-1%,59*,-3%
OCCCCNCc1ccc(OCc2ccccc2Cl)cc1,?,11%,26,?,25*,-3%
COc1ccc(NC(=O)CSc2nc(C3CC3)nc3ccccc23)c(OC)c1,?,-14%,-21,33%,-6,-12%
Cc1ccc(N2C(=O)/C(=C\c3ccco3)SC2=S)cc1,?,?,64*,5%,21,-4%
Cc1cc(Nc2ccc(C)c(F)c2)n2ncnc2n1,1.5µM*,0%,-11,34%,-4,-5%
Cc1cc(/C=C2/NC(=O)NC2=O)c(C)n1-c1ccccn1,10%,1%,19,9.3µM*,19*,-17%
CN(C)c1ccc(/C=C(\C#N)c2ccccn2)cc1,-23%,2%,-15,-2%,-5,-50%
Cc1ccc(S(=O)(=O)c2ccc(-n3nc(C)cc3N)cc2)cc1,6%,.,-9,-9%,-3,-1%
Cc1cc(N2CCCCC2)n2ncc(-c3ccccc3)c2n1,14%,-88%,61,1%[5.75 µM],60*,-2%
CCCc1cc(=O)oc2cc(OCc3ccc(C(=O)O)o3)ccc12,21%,3%,0,19%,6,2%
Cc1c(C#N)c(NC(=O)CCl)n(Cc2ccccc2)c1C,?,5%,-5,19µM*,11,0%
Cc1ccc(-c2nnn(CC(=O)N(c3ccc4c(c3)OCCO4)C(C(=O)NCC3CCCO3)c3ccc(F)cc3)n2)o1 (stereo not drawn),?,.,9,?,14,-7%
Cc1nn(Cc2ccc(F)cc2)c(Cl)c1/C=N/NC(=O)c1cccnc1,2%,-9%,22,3%,5,7%
O=C(NCCNCCO)C1(C(F)(F)F)CC(CCc2ccccc2)CCCO1 (stereo not drawn),.,.,-3,.,-3,.
CCC(C)Sc1ccc([C@@H]2[C@H]3C(=O)N(CC)C(=O)[C@H]3[C@]3(C(=O)OC)CCCCN23)cc1 (stereo partly drawn),2.6µM*,.,.,3.3µM*,.,-1%
Nc1[nH]n(-c2ccccc2)c(=O)c1N=Nc1ccc2ncsc2c1,-17%,-6%,38*,-33%,41*,-2%
